Measurements reported in PubChem BioAssay (EPA / NIEHS).
Results filed as inconclusive are left out. Calls of active or inactive are those of the source. The calls were made as follows: active = hit-call score of the fitted dose curve at least 0.9, where 1 is the maximum; inconclusive = response in the unintended direction; inactive = score below 0.9.

The compounds below were run against human Protein Tyrosine Phosphatase Receptor Type C (PTPRC), PTPRC (gene 5788) (UniProt P08575) (assay: NVS_ENZ_hPTPRC: NovaScreen (NVS) Enzymatic Assay for human Protein Tyrosine Phosphatase Receptor Type C (PTPRC) (AID 2283212)).
How it was run: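 Yeast-extracted human PTPRC used in a cell-free colorimetric enzyme activity read-out, 1 h after dosing. Primary screen in duplicate at 25 uM; actives rerun in concentration-response up to 50 uM, DMSO as baseline.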
In the case of `ClCCOCCCl`, the outcome is reported as “inactive”. With `CC(C)(C)C(O)(CCc1ccc(Cl)cc1)Cn1cncn1` (centres undefined) the outcome was “inactive”. `CN(C)C(=O)Nc1ccc(Cl)cc1` was tested, and the outcome was “inactive”. With `c1ccc(NNc2ccccc2)cc1` the AC50 was 18.2 µM (active).

The compounds below were run against human Rho Associated Coiled-coil Containing Protein Kinase 1 (ROCK1), ROCK1 (gene 6093) (UniProt Q13464) (assay: NVS_ENZ_hROCK1: NovaScreen (NVS) Enzymatic Assay for human Rho Associated Coiled-coil Containing Protein Kinase 1 (ROCK1) (AID 2283214)).
Chain of human Rho Associated Coiled-coil Containing Protein Kinase 1 (ROCK1), ROCK1 (gene 6093) (Q13464 whole entry, looked up): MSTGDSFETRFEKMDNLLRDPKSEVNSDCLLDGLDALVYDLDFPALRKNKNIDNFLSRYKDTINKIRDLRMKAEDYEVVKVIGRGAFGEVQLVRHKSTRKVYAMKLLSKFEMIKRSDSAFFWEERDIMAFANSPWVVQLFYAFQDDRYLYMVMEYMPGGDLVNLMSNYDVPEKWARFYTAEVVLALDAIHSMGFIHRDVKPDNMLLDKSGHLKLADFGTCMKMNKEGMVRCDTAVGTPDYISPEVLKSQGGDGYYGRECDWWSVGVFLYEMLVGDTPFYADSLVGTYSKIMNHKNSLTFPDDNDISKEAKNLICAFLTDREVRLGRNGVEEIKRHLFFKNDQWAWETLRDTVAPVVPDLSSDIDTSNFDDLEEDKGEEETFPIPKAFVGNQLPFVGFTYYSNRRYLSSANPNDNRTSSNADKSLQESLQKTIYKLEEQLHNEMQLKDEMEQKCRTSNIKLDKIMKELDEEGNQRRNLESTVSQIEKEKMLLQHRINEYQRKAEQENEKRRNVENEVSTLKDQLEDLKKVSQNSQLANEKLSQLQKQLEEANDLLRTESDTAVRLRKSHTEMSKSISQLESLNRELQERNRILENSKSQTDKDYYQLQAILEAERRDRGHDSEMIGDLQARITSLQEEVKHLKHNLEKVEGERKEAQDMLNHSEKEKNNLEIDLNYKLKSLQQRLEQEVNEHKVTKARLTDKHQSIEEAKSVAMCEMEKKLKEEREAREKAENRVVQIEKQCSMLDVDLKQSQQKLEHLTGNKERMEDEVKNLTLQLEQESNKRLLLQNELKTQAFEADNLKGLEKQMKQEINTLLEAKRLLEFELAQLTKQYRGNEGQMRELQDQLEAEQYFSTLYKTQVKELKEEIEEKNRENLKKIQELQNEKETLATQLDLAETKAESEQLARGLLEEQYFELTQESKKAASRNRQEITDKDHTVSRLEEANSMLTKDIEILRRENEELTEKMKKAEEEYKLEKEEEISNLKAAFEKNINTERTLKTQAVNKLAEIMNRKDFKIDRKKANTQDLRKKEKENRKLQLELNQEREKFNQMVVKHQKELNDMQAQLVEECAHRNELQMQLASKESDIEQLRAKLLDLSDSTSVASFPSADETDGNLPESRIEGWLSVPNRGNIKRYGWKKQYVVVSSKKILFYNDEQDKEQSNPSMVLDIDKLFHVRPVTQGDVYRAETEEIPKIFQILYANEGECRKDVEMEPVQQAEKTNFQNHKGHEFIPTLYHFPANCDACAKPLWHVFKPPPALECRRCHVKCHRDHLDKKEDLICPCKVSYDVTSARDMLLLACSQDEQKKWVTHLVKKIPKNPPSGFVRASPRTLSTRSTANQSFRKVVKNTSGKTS
How it was run: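 Cell-free recombinant human ROCK1 activity assay; fluorescent substrate and product separated by electrophoretic mobility shift, read 1 h after dosing. Screened in duplicate at 25 uM; loss of signal versus DMSO baseline scored as inhibition.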
With `CCC12COCN1COC2` the outcome was “inactive”. In the case of `CCCCCCCCCCCCCN1CC(C)OC(C)C1` (centres undefined), the outcome is reported as “inactive”. For `CCCCCCCCOC(=O)c1ccc(C(=O)OCCCCCCCC)c(C(=O)OCCCCCCCC)c1`, the outcome was “inactive”. For `ClC1=C(Cl)C2(Cl)C3C(Cl)C=CC3C1(Cl)C2(Cl)Cl` (centres undefined), the outcome was “inactive”. `CS(=O)(=O)NC(=O)c1cc(Oc2ccc(C(F)(F)F)cc2Cl)ccc1[N+](=O)[O-]` was tested, and the outcome was “inactive”.

What follows are compounds tested against human Protein Tyrosine Phosphatase Receptor Type M (PTPRM), PTPRM (gene 5797) (UniProt P28827) (assay: NVS_ENZ_hPTPRM: NovaScreen (NVS) Enzymatic Assay for human Protein Tyrosine Phosphatase Receptor Type M (PTPRM) (AID 2283215)).
How it was run: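 Cell-free recombinant PTPRM with fluorogenic substrate; product separated from substrate by electrophoretic mobility shift and read by fluorescence, 1.33 h after dosing. Primary screen single concentration (25 uM) in duplicate; actives retested in concentration series; loss of signal versus DMSO.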
For `O=C(O)C1C2CCC(O2)C1C(=O)O` (centres undefined), the outcome was “inactive”. With `CCCSC(=O)N(CCC)CCC` the outcome was “inactive”. In the case of `O=C(Oc1ccc(Br)cc1)N1CCN2CCC1CC2`, the outcome is reported as “inactive”.

These compounds were tested against human Sirtuin 1 (SIRT1), SIRT1 (gene 23411) (UniProt Q96EB6) (assay: NVS_ENZ_hSIRT1: NovaScreen (NVS) Enzymatic Assay for human Sirtuin 1 (SIRT1) (AID 2283219)).
Chain of human Sirtuin 1 (SIRT1), SIRT1 (gene 23411) (Q96EB6 whole entry, looked up): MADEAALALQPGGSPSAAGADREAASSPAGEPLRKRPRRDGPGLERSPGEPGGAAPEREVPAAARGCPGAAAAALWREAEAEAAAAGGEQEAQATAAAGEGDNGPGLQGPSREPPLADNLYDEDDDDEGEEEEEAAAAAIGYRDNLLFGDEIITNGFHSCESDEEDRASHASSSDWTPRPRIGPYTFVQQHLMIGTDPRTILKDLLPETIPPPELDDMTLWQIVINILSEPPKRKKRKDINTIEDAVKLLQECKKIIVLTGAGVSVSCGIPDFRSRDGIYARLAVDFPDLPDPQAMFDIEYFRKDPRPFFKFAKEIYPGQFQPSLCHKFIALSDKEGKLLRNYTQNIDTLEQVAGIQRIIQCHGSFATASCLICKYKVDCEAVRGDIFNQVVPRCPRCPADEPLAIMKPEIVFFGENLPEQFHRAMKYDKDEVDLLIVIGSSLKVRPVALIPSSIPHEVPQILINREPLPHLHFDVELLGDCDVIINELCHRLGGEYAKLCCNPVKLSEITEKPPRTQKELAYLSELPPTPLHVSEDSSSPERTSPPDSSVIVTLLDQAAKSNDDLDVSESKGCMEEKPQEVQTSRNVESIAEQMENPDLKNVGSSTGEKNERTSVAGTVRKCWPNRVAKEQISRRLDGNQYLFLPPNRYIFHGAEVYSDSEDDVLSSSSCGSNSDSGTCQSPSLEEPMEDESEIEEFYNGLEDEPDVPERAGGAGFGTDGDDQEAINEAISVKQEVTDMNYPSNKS
How it was run: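 Cell-free recombinant SIRT1 with a fluorescent substrate; substrate and product separated by electrophoretic mobility shift and read by fluorescence intensity, 1 h after dosing. Primary screen at 25 uM in duplicate; hits re-run in concentration-response up to 50 uM, relative to DMSO.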
In the case of `Clc1ccc(Cl)c(Cl)c1`, the outcome is reported as “inactive”. For `CCC[CH2][Sn]([Cl])([CH2]CCC)[CH2]CCC`, the AC50 was 7.38 µM (active). In the case of `Cc1ccc(N)c(N)c1`, the outcome is reported as “inactive”.

These compounds were tested against human Sirtuin 3 (SIRT3), SIRT3 (gene 23410) (UniProt Q9NTG7) (assay: NVS_ENZ_hSIRT3: NovaScreen (NVS) Enzymatic Assay for human Sirtuin 3 (SIRT3) (AID 2283222)).
Chain of human Sirtuin 3 (SIRT3), SIRT3 (gene 23410) (Q9NTG7 whole entry, looked up): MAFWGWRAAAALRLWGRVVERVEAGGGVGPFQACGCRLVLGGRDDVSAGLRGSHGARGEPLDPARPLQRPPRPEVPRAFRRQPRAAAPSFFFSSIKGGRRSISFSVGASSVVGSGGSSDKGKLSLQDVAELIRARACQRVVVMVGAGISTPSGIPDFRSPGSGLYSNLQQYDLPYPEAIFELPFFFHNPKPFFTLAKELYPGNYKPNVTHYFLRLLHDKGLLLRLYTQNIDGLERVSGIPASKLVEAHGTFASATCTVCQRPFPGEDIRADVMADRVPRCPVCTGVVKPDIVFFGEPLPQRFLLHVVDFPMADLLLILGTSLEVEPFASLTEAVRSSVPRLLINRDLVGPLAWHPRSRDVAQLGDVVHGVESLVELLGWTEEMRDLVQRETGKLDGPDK
How it was run: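 Cell-free enzyme assay with recombinant protein and fluorescent substrate, product separated by electrophoretic mobility shift; read 1 hour after dosing. Screened in duplicate at 25 uM, then singleton concentration-response up to 50 uM; loss of signal versus DMSO.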
`ClCCOCCCl` was tested, and the outcome was “inactive”. In the case of `CCCCC(CC)COC(=O)c1ccc(C(=O)OCC(CC)CCCC)c(C(=O)OCC(CC)CCCC)c1` (centres undefined), the outcome is reported as “inactive”. `O=C(Oc1ccc(Br)cc1)N1CCN2CCC1CC2` was tested, and the outcome was “inactive”.

What follows are compounds tested against human SRC Proto-Oncogene, Non-receptor Tyrosine Kinase (SRC), SRC (gene 6714) (UniProt P12931) (assay: NVS_ENZ_hSRC: NovaScreen (NVS) Enzymatic Assay for human SRC Proto-Oncogene, Non-receptor Tyrosine Kinase (SRC) (AID 2283223)).
Chain of human SRC Proto-Oncogene, Non-receptor Tyrosine Kinase (SRC), SRC (gene 6714) (P12931 whole entry, looked up): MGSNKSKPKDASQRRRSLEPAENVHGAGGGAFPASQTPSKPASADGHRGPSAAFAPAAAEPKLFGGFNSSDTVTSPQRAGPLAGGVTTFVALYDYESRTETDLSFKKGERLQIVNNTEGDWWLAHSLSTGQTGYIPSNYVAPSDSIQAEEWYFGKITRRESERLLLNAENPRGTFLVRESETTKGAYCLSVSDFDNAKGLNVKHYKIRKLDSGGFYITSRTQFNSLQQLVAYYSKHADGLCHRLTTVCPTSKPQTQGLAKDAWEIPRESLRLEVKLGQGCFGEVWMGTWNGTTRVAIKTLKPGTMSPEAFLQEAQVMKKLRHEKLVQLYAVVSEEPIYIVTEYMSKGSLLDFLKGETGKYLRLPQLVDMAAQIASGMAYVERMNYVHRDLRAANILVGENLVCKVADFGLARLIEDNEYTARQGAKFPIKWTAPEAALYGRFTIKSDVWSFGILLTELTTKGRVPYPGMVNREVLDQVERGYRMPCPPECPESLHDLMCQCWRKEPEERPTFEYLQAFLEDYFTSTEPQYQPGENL
How it was run: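 Cell-free kinase activity assay with fluorescent substrate, product separated by electrophoretic mobility shift, read 1 h after dosing. Duplicate single point at 25 uM, then concentration-response up to 50 uM; loss of signal versus DMSO.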
`ClCCOCCCl` was tested, and the outcome was “inactive”. In the case of `CC(C)(C)C(O)(CCc1ccc(Cl)cc1)Cn1cncn1` (centres undefined), the outcome is reported as “inactive”. `Cc1ccc(N)c(N)c1` was tested, and the outcome was “inactive”.

What follows are compounds tested against human Tyrosine Protein Kinase Receptor Tie-2 (Tie2), TEK (gene 7010) (UniProt Q02763) (assay: NVS_ENZ_hTie2: NovaScreen (NVS) Enzymatic Assay for human Tyrosine Protein Kinase Receptor Tie-2 (Tie2) (AID 2283225)).
How it was run: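 Recombinant human Tie2 kinase activity was read cell-free by fluorescence with electrophoretic mobility shift, 1 hour after dosing. The screen used 25 uM in duplicate, then concentration-response up to 50 uM. Signal loss was scored against DMSO.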
With `CC(C)(C)C(O)(CCc1ccc(Cl)cc1)Cn1cncn1` (centres undefined) the outcome was “inactive”. `CCCCC(CC)COC(=O)c1ccc(C(=O)OCC(CC)CCCC)c(C(=O)OCC(CC)CCCC)c1` (centres undefined) was tested, and the outcome was “inactive”. For `O=C(Oc1ccc(Br)cc1)N1CCN2CCC1CC2`, the outcome was “inactive”.

These compounds were tested against rabbit Imidazoline 2 Central (I2C), CKB (gene 100009085) (UniProt P00567) (assay: NVS_ENZ_rabI2C: NovaScreen (NVS) Enzymatic Assay for rabbit Imidazoline 2 Central (I2C) (AID 2283228)).
How it was run: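 Rabbit brain membranes, cell-free; readout by filter-based scintillation counting 1.5 hours after dosing, loss of signal vs DMSO. Initial duplicate test at 25 uM, then concentration-response with 50 uM top concentration.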
In the case of `Nc1ccc(N=Nc2ccccc2)cc1`, the outcome is reported as “inactive”. With `CN(C)C(=O)Nc1ccc(Cl)cc1` the outcome was “inactive”. In the case of `Nc1ccc([N+](=O)[O-])cc1`, the outcome is reported as “inactive”. `CC(C)(O)c1cnn2c(-c3ccc(F)c(-c4c(F)cccc4C#N)c3)cnc2n1` was tested, and the AC50 was 0.362 µM (active). With `O=C(N[C@H](c1ccccc1)[C@@H]1CN2CCC1CC2)c1c(Cl)ccc(C(F)(F)F)c1Cl` the outcome was “inactive”. For `CCOC(=O)[C@]1(c2ccccc2)Oc2ccccc2[C@@H]1N`, the AC50 was 4.37 µM (active). With `Cc1ccc(N)c(N)c1` the outcome was “inactive”.

The compounds below were run against human Vascular Endothelial Growth Factor Receptor 2 (VEGFR2), KDR (gene 3791) (UniProt P35968) (assay: NVS_ENZ_hVEGFR2: NovaScreen (NVS) Enzymatic Assay for human Vascular Endothelial Growth Factor Receptor 2 (VEGFR2) (AID 2283230)).
Chain of human Vascular Endothelial Growth Factor Receptor 2 (VEGFR2), KDR (gene 3791) (P35968 whole entry, looked up): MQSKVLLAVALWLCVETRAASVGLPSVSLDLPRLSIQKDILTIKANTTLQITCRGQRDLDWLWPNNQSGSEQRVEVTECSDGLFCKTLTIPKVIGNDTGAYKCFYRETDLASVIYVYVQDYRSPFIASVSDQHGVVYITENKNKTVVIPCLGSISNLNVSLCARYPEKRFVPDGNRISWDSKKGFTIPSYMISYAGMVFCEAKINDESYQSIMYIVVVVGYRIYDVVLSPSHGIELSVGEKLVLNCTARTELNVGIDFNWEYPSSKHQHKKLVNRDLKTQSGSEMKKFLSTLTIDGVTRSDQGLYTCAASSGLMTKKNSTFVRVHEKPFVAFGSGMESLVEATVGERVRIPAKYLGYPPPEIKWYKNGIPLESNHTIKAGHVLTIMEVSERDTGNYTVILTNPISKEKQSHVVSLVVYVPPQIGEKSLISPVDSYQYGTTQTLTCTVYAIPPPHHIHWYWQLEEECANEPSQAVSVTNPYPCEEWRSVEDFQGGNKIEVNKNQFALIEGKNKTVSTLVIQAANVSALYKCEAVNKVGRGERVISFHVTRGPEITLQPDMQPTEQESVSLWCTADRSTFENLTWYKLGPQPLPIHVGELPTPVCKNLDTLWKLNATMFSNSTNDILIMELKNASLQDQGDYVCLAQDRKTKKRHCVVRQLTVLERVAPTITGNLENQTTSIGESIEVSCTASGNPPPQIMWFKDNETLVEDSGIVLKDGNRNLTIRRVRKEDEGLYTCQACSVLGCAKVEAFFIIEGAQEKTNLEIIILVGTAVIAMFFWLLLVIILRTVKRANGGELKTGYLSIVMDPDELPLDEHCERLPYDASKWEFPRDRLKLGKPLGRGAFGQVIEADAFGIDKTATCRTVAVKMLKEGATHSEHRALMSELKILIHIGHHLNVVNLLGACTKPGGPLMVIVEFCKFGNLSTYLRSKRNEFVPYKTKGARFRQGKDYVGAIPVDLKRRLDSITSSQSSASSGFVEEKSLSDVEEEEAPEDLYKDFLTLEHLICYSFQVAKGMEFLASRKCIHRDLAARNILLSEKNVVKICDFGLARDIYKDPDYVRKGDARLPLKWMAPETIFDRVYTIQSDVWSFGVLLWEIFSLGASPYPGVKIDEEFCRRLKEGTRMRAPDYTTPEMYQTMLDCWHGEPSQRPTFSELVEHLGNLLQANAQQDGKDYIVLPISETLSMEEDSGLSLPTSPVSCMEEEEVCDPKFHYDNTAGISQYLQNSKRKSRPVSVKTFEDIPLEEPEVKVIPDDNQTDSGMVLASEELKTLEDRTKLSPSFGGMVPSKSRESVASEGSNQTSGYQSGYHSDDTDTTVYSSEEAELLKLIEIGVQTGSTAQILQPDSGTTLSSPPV
How it was run: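 Cell-free recombinant VEGFR2 kinase, fluorescent substrate with electrophoretic mobility-shift separation; read 1 h after dosing. Screened at 25 uM in duplicate, hits to concentration-response up to 50 uM; loss-of-signal versus DMSO.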
For `Clc1ccc(Cl)c(Cl)c1`, the outcome was “inactive”. With `CNC(=O)Oc1cccc2c1OC(C)(C)C2` the outcome was “inactive”. For `COc1cc(C=O)cc2c1[C@H](COC(N)=O)[C@]1(OC(C)=O)ON2C[C@H]2[C@@H]1N2C(C)=O`, the outcome was “inactive”. `c1ccc(NNc2ccccc2)cc1` was tested, and the outcome was “inactive”. In the case of `COC(=O)Nc1nc2ccccc2[nH]1`, the outcome is reported as “inactive”.

The compounds below were run against sheep Cyclooxygenase-2 (Cox2), PTGS2 (gene 443460) (UniProt P79208) (assay: NVS_ENZ_oCOX2: NovaScreen (NVS) Enzymatic Assay for sheep Cyclooxygenase-2 (Cox2) (AID 2283231)).
Chain of sheep Cyclooxygenase-2 (Cox2), PTGS2 (gene 443460) (P79208 whole entry, looked up): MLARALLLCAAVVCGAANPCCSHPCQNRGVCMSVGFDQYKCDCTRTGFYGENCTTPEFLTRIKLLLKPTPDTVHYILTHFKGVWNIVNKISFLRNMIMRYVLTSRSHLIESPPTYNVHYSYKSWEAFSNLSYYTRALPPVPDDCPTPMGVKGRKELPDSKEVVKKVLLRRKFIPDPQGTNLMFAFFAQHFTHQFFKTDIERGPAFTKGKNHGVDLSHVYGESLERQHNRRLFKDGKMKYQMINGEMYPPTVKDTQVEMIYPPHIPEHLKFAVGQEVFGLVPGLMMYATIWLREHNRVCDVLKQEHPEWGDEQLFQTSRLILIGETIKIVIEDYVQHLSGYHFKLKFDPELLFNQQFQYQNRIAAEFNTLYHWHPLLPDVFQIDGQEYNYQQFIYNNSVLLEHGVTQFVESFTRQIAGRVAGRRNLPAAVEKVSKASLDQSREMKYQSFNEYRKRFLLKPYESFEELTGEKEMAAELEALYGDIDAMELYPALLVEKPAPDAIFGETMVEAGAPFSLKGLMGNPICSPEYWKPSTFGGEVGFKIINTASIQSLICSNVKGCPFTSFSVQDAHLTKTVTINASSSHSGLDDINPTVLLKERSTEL
How it was run: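 Enzyme from ovine placenta, cell-free; colorimetric absorbance read 0.66 hour after dosing, loss of signal vs DMSO. Screened in duplicate at 25 uM, then concentration-response up to 50 uM.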
`CC(O)CCO` (centres undefined) was tested, and the outcome was “inactive”. For `CN(C)c1ccccc1`, the outcome was “inactive”. With `Cc1ccc([N+](=O)[O-])cc1` the outcome was “inactive”.
